Measurements from PubChem BioAssay.
Records with an inconclusive call do not appear. Calls of active or inactive are those of the source.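 How the source made its calls, unless noted: active means viability at or below 10% of carrier control in both of two separate runs; inconclusive means viability at or below 10% in only one of the two runs; inactive means the rest.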

How the values were obtained:
[1] = reducers of endogenous Her2 protein level, primary screen, SKBR3 breast tumor cells, AlphaScreen, ATP viability (AID 461;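 active means Her2 level under about 52% in both replicate screens, with viability over 70% of control, limit read from the data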;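 on Her2 level: lower value means less Her2 protein in the cells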;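 on viability: percent of carrier control wells set as 100% viability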); settings: 18-24 h, measured here: SKBR3 viability, ATP luminescence, at 10 µM
[2] = molecular target: Receptor tyrosine-protein kinase erbB-2 (Homo sapiens) (UniProt P04626); assay: as above; settings: 18-24 h, at 10 µM, stronger effect = lower value
[3] = SK-BR-3 cell growth inhibitors, pilot screen, 24 h, human (AID 572); settings: SK-BR-3 viability, CellTiter-Glo luminescence, at 10 µM, stronger effect = lower value;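 further: compound exposure lasted between 18 and 24 h rather than exactly 24 h; 100% = carrier-treated control wells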
[4] = HUVEC growth inhibition – cell-based, human, primary screen (AID 575;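 active means viability at or below 30% in both replicate assays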;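 further: 100% = median of untreated cell wells with 0.1% DMSO on each plate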); settings: HUVEC proliferation, CellTiter-Glo luminescence, 72 h; at 10 µM; stronger effect = lower value
[5] = growth inhibitors of H69AR lung tumor, primary screen, human, duplicate replicates (AID 580;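 active means viability at or under a set limit in both replicates, limit being median viability minus 3 SD, cut at about 48% in these data, passing the limit was not always enough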;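 further: 100% = mean luminescence of untreated wells and 0% = no signal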); settings: H69AR lung tumor cells viability, ATP luminescence, 72 h; at 10 µM; stronger effect = lower value
[6] = reversal of MRP1-mediated doxorubicin resistance, pilot screen, H69AR cells, doxorubicin co-treatment (AID 601;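 active means viability loss from added drug above about 55%, and viability with drug at most 40%, in both replicates, limit read from the data, passing the limit was not always enough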); settings: CellTiter-Glo, 72 h, at 10 µM; for differential viability (reversal): stronger effect = higher value
[7] = 384-well plate pilot, post-Golgi transport modulator project, inhibition of yeast transport mutant growth (AID 636; in the data active means inhibition above about 31%); settings: absorbance 615 nm, about 18 h, stronger effect = higher value
[8] = growth suppression of yeast trafficking mutant, preliminary HTS, modulators of trafficking downstream of Golgi apparatus project, 1536-format plate, OD 615 nm (AID 637; in the data active means inhibition above about 30%); settings: yeast transport mutant growth, absorbance 615 nm, 18 h; stronger effect = higher value
[9] = OD615 S. cerevisiae growth inhibition, permissive medium, pilot counter-assay, permissive growth control for S. cerevisiae lifespan shortening project (AID 705;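 active means growth inhibition above 25% in both replicates, a cutoff set 3 SD above the mean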); settings: OD615, 24 h, at 10 µM, stronger effect = higher value
[10] = Restrictive medium S. cerevisiae growth inhibition, OD615, pilot screen of yeast lifespan reduction project, restrictive growth control (AID 706;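 active means growth inhibition above a set limit, 3 SD over mean compound inhibition, in both replicates, cut at about 43% in these data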;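 further: modified DeaD lifespan yeast strain shifted to restrictive glucose medium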); settings: OD615, 48 h, at 10 µM, stronger effect = higher value
[11] = viability gain of MRP-1-high H69AR cells under doxorubicin, pilot screen, MRP-1 activator project, CellTiter-Glo, duplicate (AID 807;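 active means viability increase at or above a cutoff of the median across tested compounds plus 3 SD, cut at about 8.5% in these data, passing the limit was not always enough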;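 further: compound pretreatment 18-22 h then 72 h combined with doxorubicin; 0% = doxorubicin alone and 100% = vehicle without doxorubicin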); settings: H69AR viability with doxorubicin, CellTiter-Glo luminescence; at 10 µM; stronger effect = higher value
[12] = growth suppression of beta-catenin knockout HCT116, pilot screen, human colon tumor cells (AID 823;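 active means cell viability at or below a set limit in both duplicate runs, the limit being the all-compound median minus 4 SD, cut at about 23% in these data, passing the limit was not always enough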;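 further: 0% = wells killed by 20 µM Hyamine and 100% = untreated DMSO cell wells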); settings: CellTiter-Glo, 60 h, at 10 µM, stronger effect = lower value
[13] = growth suppression of PTEN-deleted HCT116, pilot screen, cell-based, HCT116 clonal line, CellTiter-Glo (AID 824;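 active means viability at or below 27.92% in each of two runs, the all-compound median minus 4 SD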;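 further: 0% = 20 µM Hyamine control and 100% = vehicle cell control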); settings: 60 h, at 10 µM, stronger effect = lower value
[14] = inhibitors of the yeast RAM network, pilot screen, dse1pr::URA3 reporter, 5-FOA selection (AID 869;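 active means inhibition over a set limit, the all-compound mean plus 3 SD, in both replicate runs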;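 further: 0% = DMSO wells with no growth and 100% = 10 µM 1-NA-PP1 with full growth; RAM network block rescues cells from 5-FOA so hits raise OD615 growth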); settings: S. cerevisiae dse1pr::URA3 5-FOA growth, OD615, 2 d; at 10 µM; stronger effect = higher value; strain carries analog-sensitive mutant Cbk1 kinase
[15] = RAM signaling pathway blockade in yeast – S. cerevisiae, Pdr1DBD-CYC8 efflux-inhibited sensitized strain, primary screen (AID 1298;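 active means RAM network inhibition above 8.4% in each of two replicates, 3 SD over the compound average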;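 further: 0% = DMSO untreated cells without growth and 100% = 10 µM 1-NA-PP1 full growth; higher means more yeast growth rescued from 5-FOA killing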); settings: S. cerevisiae cbk1-as DSE1-URA3 strain, 5-FOA growth OD615, 2 d; at 50 µM; stronger effect = higher value
[16] = H69AR cells + 2 uM doxorubicin, measured here: viability with 2 uM doxorubicin, stronger effect = lower value
[17] = H69AR cells, compound alone cytotoxicity

Chain of Receptor tyrosine-protein kinase erbB-2 (Homo sapiens) (P04626 whole entry, looked up): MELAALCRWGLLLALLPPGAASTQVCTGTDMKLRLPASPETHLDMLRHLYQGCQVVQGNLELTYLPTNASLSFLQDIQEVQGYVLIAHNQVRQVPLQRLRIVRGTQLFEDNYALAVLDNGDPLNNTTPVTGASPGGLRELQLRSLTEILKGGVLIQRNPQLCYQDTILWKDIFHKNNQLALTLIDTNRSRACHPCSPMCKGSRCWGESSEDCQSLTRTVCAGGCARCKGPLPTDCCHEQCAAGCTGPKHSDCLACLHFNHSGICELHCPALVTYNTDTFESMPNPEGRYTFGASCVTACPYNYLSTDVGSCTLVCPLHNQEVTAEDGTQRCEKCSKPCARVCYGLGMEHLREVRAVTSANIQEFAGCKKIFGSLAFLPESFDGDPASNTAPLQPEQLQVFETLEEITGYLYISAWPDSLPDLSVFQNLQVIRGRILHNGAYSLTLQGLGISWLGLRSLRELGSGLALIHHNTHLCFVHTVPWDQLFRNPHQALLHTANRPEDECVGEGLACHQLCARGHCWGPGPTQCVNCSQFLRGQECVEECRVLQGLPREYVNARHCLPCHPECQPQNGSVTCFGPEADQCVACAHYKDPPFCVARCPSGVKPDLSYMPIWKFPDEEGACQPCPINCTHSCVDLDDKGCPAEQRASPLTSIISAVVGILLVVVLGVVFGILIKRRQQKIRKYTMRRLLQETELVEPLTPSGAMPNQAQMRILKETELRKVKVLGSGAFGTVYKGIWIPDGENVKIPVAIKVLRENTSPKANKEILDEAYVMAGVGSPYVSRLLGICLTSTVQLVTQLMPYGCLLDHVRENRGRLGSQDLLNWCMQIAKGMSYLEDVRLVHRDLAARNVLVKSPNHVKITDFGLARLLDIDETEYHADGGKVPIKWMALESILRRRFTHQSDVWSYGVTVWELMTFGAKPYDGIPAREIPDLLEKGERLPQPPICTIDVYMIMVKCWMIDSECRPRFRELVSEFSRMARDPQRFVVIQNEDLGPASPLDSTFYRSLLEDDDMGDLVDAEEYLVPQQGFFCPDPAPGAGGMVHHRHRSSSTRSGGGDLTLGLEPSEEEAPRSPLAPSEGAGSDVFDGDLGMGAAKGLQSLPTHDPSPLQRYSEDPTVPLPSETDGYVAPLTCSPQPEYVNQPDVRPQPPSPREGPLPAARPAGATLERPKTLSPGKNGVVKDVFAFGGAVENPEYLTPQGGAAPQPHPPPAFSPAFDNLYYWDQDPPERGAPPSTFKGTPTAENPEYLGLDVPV

Row | SMILES | viability [1] [%] | Her2 level [2] | viability [3] | viability [4] | viability [5] | differential viability (reversal) ([6]; H69AR cells + 2 uM doxorubicin) | viability [6, 16] [%] | viability [6, 17] [%] | inhibition [7] | inhibition [8] | growth inhibition [9] | growth inhibition [10] | viability increase [11] | viability [12] | viability [13] | inhibition [14] | RAM network inhibition [15]
1 | Cc1csc(NC(=O)C(Cc2ccccc2)n2cccc2)n1 (stereo not drawn) | 91.5 | 87% (inactive) | 91.5% (inactive) | 101% (inactive) | 87.6% (inactive) | 5.21% (inactive) | 82.4 | 87.6 | -3.73% (inactive) | 6.56% (inactive) | -13.9% (inactive) | -8.47% (inactive) | -5.96% (inactive) | 73.8% (inactive) | 73.1% (inactive) | 1.32% (inactive) | 6.15% (inactive)
2 | COC(=O)CCCCCc1ccc(C(C)=O)s1 | 86.5 | 84.5% (inactive) | 86.5% (inactive) | 105% (inactive) | 100% (inactive) | 13.6% (inactive) | 86.5 | 100 | -1.33% (inactive) | -1.61% (inactive) | -3.98% (inactive) | -1.53% (inactive) | 0.73% (inactive) | 96.7% (inactive) | 95% (inactive) | 0.02% (inactive) | 3.12% (inactive)
3 | Cn1c(=O)c(=O)n(C)c2cc(S(=O)(=O)CCC(=O)N3CCOCC3)ccc21 | 88.5 | 84% (inactive) | 88.5% (inactive) | 106% (inactive) | 95% (inactive) | -6.71% (inactive) | 102 | 95 | -0.4% (inactive) | 12.5% (inactive) | -2.16% (inactive) | -4.52% (inactive) | -2.26% (inactive) | 103% (inactive) | 102% (inactive) | 0.99% (inactive) | 6.32% (inactive)
4 | COc1ccccc1NC1=C(C)C(=O)CC1 | 98 | 72% (inactive) | 98% (inactive) | 90.4% (inactive) | 88.7% (inactive) | 14.5% (inactive) | 74.1 | 88.7 | -7.43% (inactive) | -0.67% (inactive) | -1.07% (inactive) | -11.9% (inactive) | -4.17% (inactive) | 75.4% (inactive) | 85.5% (inactive) | 1.62% (inactive) | -0.26% (inactive)
5 | CCCN1CCN(CCCNC(=O)Cn2ncc3c4ccccc4n(C)c3c2=O)CC1 | 99 | 120% (inactive) | 99% (inactive) | 101% (inactive) | 102% (inactive) | 5.29% (inactive) | 96.8 | 102 | 0.9% (inactive) | 5.17% (inactive) | 4.22% (inactive) | -10.6% (inactive) | -1.73% (inactive) | 96.7% (inactive) | 95.8% (inactive) | 1.89% (inactive) | -0.33% (inactive)
6 | CCCCc1cc2c(c(NC(C)=O)n1)c(=O)oc1ccccc12 | 112 | 99% (inactive) | 112% (inactive) | 80.6% (inactive) | 77.9% (inactive) | -8.33% (inactive) | 86.2 | 77.9 | -3.47% (inactive) | -4% (inactive) | -9.7% (inactive) | -4.55% (inactive) | -4.33% (inactive) | 94.8% (inactive) | 87.8% (inactive) | 1.68% (inactive) | 3.84% (inactive)
7 | NC(=O)CSc1cn(CCNC(=O)c2cccs2)c2ccccc12 | 99.5 | 92.5% (inactive) | 99.5% (inactive) | 99.4% (inactive) | 93.4% (inactive) | 1.49% (inactive) | 91.9 | 93.4 | -4% (inactive) | -2.83% (inactive) | -14.1% (inactive) | -28% (inactive) | -0.44% (inactive) | 107% (inactive) | 94.8% (inactive) | 1.34% (inactive) | 5.84% (inactive)
8 | CC1CCc2nn(CC(=O)NCCCN3CCOCC3)cc2C1 (stereo not drawn) | 99.5 | 102% (inactive) | 99.5% (inactive) | 85.6% (inactive) | 90.5% (inactive) | 2.46% (inactive) | 88.1 | 90.5 | -3.97% (inactive) | -0.83% (inactive) | 7.55% (inactive) | 6.69% (inactive) | -1.14% (inactive) | 104% (inactive) | 95% (inactive) | 3.4% (inactive) | 1.33% (inactive)
9 | COc1ccccc1-c1cc2nc(C)c(CCC(=O)NCc3ccco3)c(C)n2n1 | 80 | 88% (inactive) | 80% (inactive) | 88% (inactive) | 89.9% (inactive) | 1.59% (inactive) | 88.3 | 89.9 | -2.69% (inactive) | 0.33% (inactive) | -2.34% (inactive) | -6.24% (inactive) | -3.72% (inactive) | 97.2% (inactive) | 98.1% (inactive) | 1.53% (inactive) | 4.36% (inactive)
10 | CCCSc1nnc2nc3c(nn12)c1ccccc1n3C | 86 | 85.5% (inactive) | 86% (inactive) | 98.9% (inactive) | 89.3% (inactive) | 2.42% (inactive) | 86.9 | 89.3 | -0.27% (inactive) | 7.21% (inactive) | 3.75% (inactive) | 2.38% (inactive) | -4.48% (inactive) | 105% (inactive) | 97% (inactive) | 1.27% (inactive) | 0.96% (inactive)
11 | CC1CCCC(N2CCN(C(=O)c3ccc(F)cc3)CC2)C1 (stereo not drawn) | 95 | 109% (inactive) | 95% (inactive) | 75.4% (inactive) | 91.3% (inactive) | 1.66% (inactive) | 89.6 | 91.3 | 1.2% (inactive) | 3.5% (inactive) | -0.99% (inactive) | -4.36% (inactive) | -0.74% (inactive) | 101% (inactive) | 98.5% (inactive) | 0.22% (inactive) | -0.84% (inactive)
12 | COc1cc(C2c3c(oc4ccccc4c3=O)C(=O)N2c2ccc(C)cn2)ccc1O (stereo not drawn) | 66 | 114% (inactive) | 66% (inactive) | 94.6% (inactive) | 101% (inactive) | 1.23% (inactive) | 100 | 101 | -0.9% (inactive) | -4% (inactive) | -6.67% (inactive) | -1.33% (inactive) | -2.69% (inactive) | 91.9% (inactive) | 88.4% (inactive) | 0.865% (inactive) | 4.26% (inactive)
13 | COc1ccc(-n2c(Cc3cccn3C)nnc2SCC(N)=O)cc1 | 94.5 | 95% (inactive) | 94.5% (inactive) | 112% (inactive) | 97.5% (inactive) | 2.7% (inactive) | 94.8 | 97.5 | 0.64% (inactive) | -3.5% (inactive) | 8.68% (inactive) | 5.57% (inactive) | -2.07% (inactive) | 97.6% (inactive) | 94.4% (inactive) | 1.42% (inactive) | 0.63% (inactive)
14 | CCCC(=O)N1CC(=O)Nc2ccc(C)cc2C1c1ccc(F)cc1 (stereo not drawn) | 86 | 101% (inactive) | 86% (inactive) | 79.9% (inactive) | 97.4% (inactive) | 20.3% (inactive) | 77.1 | 97.4 | -2% (inactive) | 0.16% (inactive) | -8.09% (inactive) | -8.8% (inactive) | -3.73% (inactive) | 82.2% (inactive) | 84.2% (inactive) | 1.42% (inactive) | 2.82% (inactive)
15 | CCN(C1CCCCC1)S(=O)(=O)c1ccc(S(=O)(=O)N2CCN(CCC#N)CC2)cc1 | 105 | 114% (inactive) | 105% (inactive) | 75.8% (inactive) | 87.8% (inactive) | -10.4% (inactive) | 98.3 | 87.8 | -1.28% (inactive) | -3.5% (inactive) | 4.85% (inactive) | 3.67% (inactive) | -3.47% (inactive) | 86.6% (inactive) | 85.9% (inactive) | 0.645% (inactive) | -1.33% (inactive)
16 | Oc1c(C(c2ccccc2)N2CCc3ccccc3C2)sc2ncnn12 (stereo not drawn) | 87.5 | 82.5% (inactive) | 87.5% (inactive) | 74.4% (inactive) | 85% (inactive) | -0.02% (inactive) | 85.1 | 85 | -2.69% (inactive) | -2% (inactive) | 7.92% (inactive) | 8.2% (inactive) | 3.99% (inactive) | 97.1% (inactive) | 93.3% (inactive) | 1.78% (inactive) | 4.48% (inactive)
17 | CC(=O)N(C(C)=O)c1ncc2c([nH]c3ccccc32)c1C#N | 106 | 95% (inactive) | 106% (inactive) | 53.4% (inactive) | 61.4% (inactive) | -20.5% (inactive) | 81.9 | 61.4 | -8.13% (inactive) | -7.26% (inactive) | -10.9% (inactive) | -11.2% (inactive) | -7.26% (inactive) | 66.9% (inactive) | 64.7% (inactive) | 1.25% (inactive) | 6.06% (inactive)
18 | CCOC(=O)c1ccc2ncc(C(=O)OCC)c(NCCN(C)C)c2c1 | 84 | 99.5% (inactive) | 84% (inactive) | 102% (inactive) | 91.8% (inactive) | 10.6% (inactive) | 81.2 | 91.8 | -0.8% (inactive) | 1.83% (inactive) | -4.69% (inactive) | 2.56% (inactive) | -1.02% (inactive) | 95.8% (inactive) | 94.8% (inactive) | 2.64% (inactive) | 2.56% (inactive)
19 | Cc1ccccc1Cn1cc(/C=N/n2cnnc2)c2ccccc21 | 100 | 99.5% (inactive) | 100% (inactive) | 68.7% (inactive) | 95.4% (inactive) | 13.3% (inactive) | 82 | 95.4 | -2.6% (inactive) | 4.83% (inactive) | 7.88% (inactive) | 23.3% (inactive) | -4.78% (inactive) | 67.8% (inactive) | 61.6% (inactive) | 1% (inactive) | -0.25% (inactive)
